# FLuc counter: inhibits or activates purified firefly luciferase, miR-21 counter-screen; 360,000 compounds, 6.9% hits; purified FLuc, Km substrates, luminescence inhibition; Potency, µM (titrated, usually from 57.5 µM), for inactives: at the top dose activity change, negative = inhibition, hits mostly inhibitors; P08659;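 note: plate controls were vehicle for no effect and reference inhibitor for full effect; nearly all actives have a fitted effect of over 55% in size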
# Target sequence (P08659 whole entry, looked up): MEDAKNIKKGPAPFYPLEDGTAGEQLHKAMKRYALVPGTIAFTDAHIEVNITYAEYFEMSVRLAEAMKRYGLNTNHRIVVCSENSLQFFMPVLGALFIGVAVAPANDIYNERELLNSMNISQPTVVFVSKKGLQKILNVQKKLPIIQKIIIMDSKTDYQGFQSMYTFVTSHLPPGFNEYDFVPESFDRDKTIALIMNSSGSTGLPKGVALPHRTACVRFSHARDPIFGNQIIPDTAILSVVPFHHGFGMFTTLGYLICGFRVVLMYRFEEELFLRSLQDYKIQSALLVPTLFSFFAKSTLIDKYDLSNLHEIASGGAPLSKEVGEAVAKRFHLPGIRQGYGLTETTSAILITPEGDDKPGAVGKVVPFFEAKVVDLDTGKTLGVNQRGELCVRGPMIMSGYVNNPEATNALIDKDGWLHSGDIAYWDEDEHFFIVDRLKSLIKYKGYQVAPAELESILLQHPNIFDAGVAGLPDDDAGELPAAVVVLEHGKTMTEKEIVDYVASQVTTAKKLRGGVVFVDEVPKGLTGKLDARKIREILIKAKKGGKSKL
#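 Purified P. pyralis luciferase, 10 nM final, with Km-level 10 uM D-luciferin and 10 uM ATP in 50 mM Tris acetate pH 7.5, 10 mM Mg acetate, 0.01% Tween-20, 0.05% BSA; 6-point qHTS titration about 60 µM downward; luminescence read.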
# SMN2 splice enh: SMN2 splice variant enhancement | 210,000 compounds, 2.8% hits | AID 1458 | HEK293 SMN2-luciferase splicing reporter, luminescence, 30-36 h | Potency, µM (titrated, usually from 46.1 µM), for inactives: at the top dose activity change, positive = activation, actives largely listed as activators; note: % of control where 0% means no effect; nearly all actives have a fitted effect of over 55% in size
#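 qHTS luciferase splicing reporter: luminescence rises when SMN2 exon 7 is included in transfected HEK293 cells. Compound exposure lasted 30-36 h at 37C, with 4.5 mM final sodium butyrate as control, followed by a ONE-Glo read.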
# Rab9 promoter act: activators of Rab9 promoter. Huh7 Rab9 promoter-luciferase reporter, luminescence, 24 h. 320,000 compounds, 2.8% hits. Potency, µM (top dose mostly 9.22 µM), for the others: at the highest dose activation, negative = inhibition, usual class: activators; note: % of control where 0% means no effect; nearly all actives have a fitted effect of over 60% in size
#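 Stable Rab9-luc Huh7, 1500 cells/well, 2 h settle; cmpd in DMSO, 24 h, 37 °C/5% CO2; luciferase reagent 10 min RT; luminescence.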
# ELG1 genotoxic: genotoxicity induction in ELG1-luciferase HEK293T cells. 330,000 compounds, 1.3% hits. HEK293T ELG1-luciferase reporter, luminescence, 16 h. Potency, µM (series often up to 46 µM), inactives show top-dose activity change, positive = activation, most hits filed as activators; note: % of control where 0% means no effect; nearly all actives have a fitted effect of over 60% in size
#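 DMSO vehicle served as control against compound-treated ELG1-luciferase HEK293T cells; exposure lasted 16 hr at 37 °C and 5% CO2, followed by ONE-Glo luminescence detection after 30 min.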
# NPC1 prom act: activates the NPC1 promoter; Huh7 NPC1 promoter luciferase reporter, 24 h; Potency, µM (titrated, usually from 9.22 µM), without a hit: at the top dose activation, most hits filed as activators; 320,000 compounds, 2.4% hits; note: % of control where 0% means no effect; nearly all actives have a fitted effect of over 60% in size
#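 Cells: Huh7 expressing luciferase under the NPC1 promoter, 1500/well. Seeded 2 h, compound added, incubated 24 h at 37 °C. Luciferase reagent, 10 min ambient, then luminescence.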
# Starred values were filed as active, the others as inactive; ? = inconclusive; / = not tested or not shown; [ ] = another dose, or the depositor's remark. Sampled rows, rich in hits. Any-hit rate of the full collection: about 7.4%. Calls come from the whole dose curve; as a rule, active = well fitted curve in the direction sought with a large enough effect; inconclusive = small, poorly fitted or top-dose-only effect, or another doubt; inactive = no such curve, though single readings can be large; an effect the other way counts as inactive or inconclusive. Potency is the fitted concentration of half-maximal effect.
SMILES,FLuc counter,SMN2 splice enh,Rab9 promoter act,ELG1 genotoxic,NPC1 prom act
CCc1ccc(N2C(=O)CSC23C(=O)N(Cc2cccc(OC)c2)c2ccccc23)cc1 (stereo not given),-1.8%,/,/,/,/
COc1ccccc1N1CCN(C(=O)Nc2cccc(Cl)c2)CC1,?,-17.1%,0.9%,7.9%,12.7%
Cc1ccc(O)c(CNc2cccc(C)n2)c1,-22.8%,/,4.1%,0.8%,1.9%
N#Cc1cccc(NC(=O)N2CCCC3(CCN(C(=O)c4cccc(F)c4)CC3)C2)c1,/,-11.0%,/,/,/
Cc1nc(C)c(-c2csc(Nc3ccc(O)cc3C)n2)s1,3.0%,/,-1.6%,5.5%,-2.4%
c1ccc(-c2nnc3sc(-c4ccncc4)nn23)cc1,-3.0%,4.47µM*,-5.7%,-6.8%,-0.8%
O=C(Cn1c(SCCOc2ccccc2Cl)nc2ccccc21)N1CCOCC1,-0.9%,/,/,/,/
CC(C)COc1ccc(C(=O)Nc2sc3c(c2C(=O)O)CC(C)(C)OC3)cc1,21.3µM*,/,-5.0%,-13.9%,-0.1%
CN(C)S(=O)(=O)c1ccc(-c2cn3ccccc3n2)cc1,5.36µM*,?,2.51µM*,5.8µM*,?
COc1ccc(S(N)(=O)=O)cc1C(=O)OCCCOC(=O)c1cc(S(N)(=O)=O)ccc1OC,-1.7%,/,-16.4%,7.3µM*,-14.6%
O=C(NC(=S)Nc1ccc(N2CCCCC2)cc1)c1ccco1,3.38µM*,/,1.12µM*,?,1µM*
Cc1ccc(/C(N)=N/OC(=O)N2CCOCC2)cc1,?,-23.5%,21.2%,2.1%,18.4%
Brc1ccc(-c2nc(-c3ccccc3)no2)o1,12µM*,17.8µM*,2.51µM*,8.2µM*,3.55µM*
O=C(Nc1cc(Cl)ccc1O)c1cc(-c2ccco2)on1,?,/,18.1%,20.6µM*,23.5%
O=C(O)c1ccc(N=Nc2c(O)ccc3ncccc23)cc1,1.69µM*,/,-30.2%,-4.2%,-20.4%
CCc1ccc(NC(=O)c2ccc(-c3ccccc3)s2)cc1,0.1%,/,/,/,/
CCOC(=O)Cc1csc(NC(=O)/C=C/c2ccccc2Cl)n1,1.2µM*,/,?,-7.3%,?
Cc1ccccc1OCCCCn1c(CO)nc2ccccc21,-11.6%,-54.3%,-8.8%,-6.0%,-10.8%
O=C(CSc1nnc(NC(=O)c2ccccc2)s1)NCc1ccco1,4.78µM*,/,3.16µM*,?,2.82µM*
O=C(NCCCn1cccn1)c1cc(COc2ccc(F)cc2Cl)on1,16.9µM*,/,16.7%,-3.5%,16.3%
O=C(COC(=O)C1CCN(S(=O)(=O)c2cccs2)CC1)Nc1ccccc1,-2.2%,9.8%,1.2%,0.2%,-4.7%
Cc1nc2scc(-c3ccccc3)c2c(=O)n1N=C1C=CC(=O)C=C1,19µM*,/,?,?,23.4%
O=C(Nc1nc(-c2ccccn2)cs1)C12CC3CC(CC(O)(C3)C1)C2,6.75µM*,11.2µM*,3.16µM*,?,2.24µM*
CCOC(=O)C1=C(CN2CCN(c3cc(C)ccc3C)CC2)NC(=O)NC1c1ccc(Cl)cc1 (stereo not given),2.0%,-49.6%,/,/,/
Cn1c(Cl)c(C(=O)Nc2ccc(Cl)cc2)c2ccccc21,6.01µM*,20.2%,16.5%,3.5%,?
SMILES,FLuc counter,SMN2 splice enh,Rab9 promoter act,ELG1 genotoxic,NPC1 prom act
COc1ccccc1N1CCN(C(=O)CN2C(=O)COc3ccc(S(=O)(=O)N4CCCC4)cc32)CC1,-1.1%,?,/,/,/
CC(C)n1cnc2cc(NCc3nc4ccccc4n3C)ccc21,4.78µM*,2.82µM*,1.12µM*,14.6µM*,1.26µM*
CN1CCN(c2ccc(NC(=O)c3ccc(-c4ccccc4F)o3)cc2)CC1,2.69µM*,/,1µM*,?,3.16µM*
CCCN(CCC)C(=O)SCC,/,-6.5%,/,/,/
COc1cccc(-c2cc(C(=O)NCC3CCCO3)c3ccccc3n2)c1 (stereo not given),26.9µM*,-5.8%,-1.8%,-1.9%,-1.9%
Cc1ccc(-n2cccc2/C=C2/C(=N)N3C(=NC2=O)SN=C3S(C)(=O)=O)cc1,19µM*,-14.5%,2.5%,0.1%,-1.3%
COc1cc2c(cc1OC)CN(c1ccc(F)cc1[N+](=O)[O-])CC2,12µM*,/,?,13.0%,22.9%
COc1cccc(NC(=O)c2ccc3nsnc3c2)c1,12µM*,/,?,?,?
O=C(CC1S/C(=N/N=C/C=C/c2ccccc2)NC1=O)Nc1ccc(C(=O)O)cc1 (stereo not given),13.5µM*,-5.7%,-2.7%,-10.9%,-4.0%
Cc1ccc(CSC2=Nc3ccccc3C3=NC(CCC(=O)NC4CCCCC4)C(=O)N23)cc1 (stereo not given),2.9%,/,/,/,/
Cc1ccc(-c2nnc(SCC#CCOC(=O)c3cccs3)o2)cc1,19µM*,6.1%,19.9%,11.7%,18.3%
O=c1c2ccccc2c(/C=N/c2nnc(Cc3ccccc3)s2)c(O)n1-c1ccc(Cl)cn1,1.9µM*,-0.3%,1.8%,-1.2%,-4.2%
CCCCCOc1ccc(CSc2n[nH]c(C)n2)cc1,-1.7%,/,0.0%,-2.8%,0.7%
CC(=O)Nc1cccc(C(=O)/C=C/c2ccc(N(C)C)cc2)c1,2.69µM*,5.3%,24.8%,?,2.2%
CCC(=O)c1ccc(OCC(=O)Nc2nc(-c3cccnc3)cs2)cc1,-12.9%,/,-5.2%,-6.3%,0.4%
CN(C)/N=C/C=C1\CCC/C(=C\c2ccc(F)c(F)c2)C1=O,21.3µM*,-99.9%,16.8%,11.4%,7.1%
CCOc1ccc(CC(=O)NC2CC(=O)N(c3cccc(F)c3)C2)cc1 (stereo not given),-1.0%,/,/,/,/
CCc1ccccc1NC(=O)C(=O)NCCCN1CCOCC1,-3.4%,-1.4%,/,/,/
CC(=O)c1sc(NC(=O)c2ccc(Br)o2)nc1C,19µM*,/,26.5%[1.84 µM],16.4µM*,?
Cc1cc(C(=O)N/N=C/c2ccc(Cl)c([N+](=O)[O-])c2)c(C)n1-c1ccc(F)cc1,-10.6%,-21.0%,-10.0%,?,-7.6%
O=C(NCC1CCCO1)c1cccc(C(=O)NCC2CCCO2)c1 (stereo not given),-1.7%,/,-0.2%,-0.5%,-8.0%
CCCc1nnc(NC(=O)c2cc(=O)c3ccccc3o2)s1,?,3.4%,/,/,/
O=C(Nc1ccc2c(c1)OCO2)c1c(Cl)nc2sccn12,?,?,3.16µM*,?,?
O=[N+]([O-])c1cccc(Cl)c1Cl,/,-3.9%,/,/,/
Cc1nnc(SCc2nc3ccccc3s2)n1N,9.53µM*,/,-28.7%,13µM*,10.6%
SMILES,FLuc counter,SMN2 splice enh,Rab9 promoter act,ELG1 genotoxic,NPC1 prom act
COc1cc(-c2ccno2)ccc1S(=O)(=O)N1CCN(c2cccc(Cl)c2)CC1,-1.3%,/,/,/,/
Cc1c(N=Cc2nc3ccccc3n2C)c(=O)n(-c2ccccc2)n1C,1.51µM*,1.4%,4.5%,?,0.3%
COC(=O)c1ccc(-c2ncc(-c3cccc4ccccc34)o2)cc1,?,11.2µM*,1.78µM*,4.2%,?
O=C1c2ccccc2C(=O)N1CCN1CCc2ccccc21,13.5µM*,25.4%,?,?,?
Cc1ccc(Cl)cc1N1CCN(CCCNC(=O)Cn2ncc3c([nH]c4ccccc43)c2=O)CC1,-0.5%,/,/,/,/
COc1cccc(NC(=S)N2CCC(NC(=O)C3CCCCC3)CC2)c1,6.8%,/,6.4%,-6.9%,-1.6%

# Source: PubChem BioAssay (National Center for Advancing Translational Sciences (NCATS))
